Results as given in PubChem BioAssay (Tox21).
Records with an inconclusive call do not appear. Entries that show only a call come without a potency. Unmarked numbers belong to inactive results. Active and inactive are the calls of the source. Calls follow the shape of the dose curve; as a rule, active = well fitted curve in the direction sought with a large enough effect in the repeat runs; inconclusive = weak or mixed curves; inactive = no such curve, though single readings can be large; an effect the other way counts as inactive or inconclusive.

Key:
[1] = A CellTox Green Cytotoxicity Assay to monitor cytotoxicity in HEK293 cells - 40 hour (AID 1224871); also: nearly all actives have a fitted effect of over 45% in size; also: potency is read from the fitted curve at half-maximal effect
How it was run: (§1)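 Homogeneous no-lysis format: HEK293 cell suspension mixed with CellTox Green reagent, seeded, incubated 5 h at 37 C/5% CO2, then dosed by pintool with compound in DMSO.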

[2] = qHTS RealTime-Glo MT Cell Viability Assay in HEK293 cells - 16 hour (AID 1224872); also: nearly all actives have a fitted effect of over 50% in size; also: potency is read from the fitted curve at half-maximal effect
How it was run: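 Luminescence generated by NanoLuc from substrate produced by living HEK293 cells served as the viability signal. Each value reflects the reading at its stated time point during continuous 40 h compound exposure at 37 C.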

[3] = qHTS RealTime-Glo MT Cell Viability Assay in HepG2 cells - 8 hour (AID 1224873); also: nearly all actives have a fitted effect of over 55% in size; also: potency is read from the fitted curve at half-maximal effect
How it was run: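 HepG2 cells mixed with RealTime-Glo MT reagents (NanoLuc plus cell-permeant prosubstrate) were seeded at 600 cells/well, incubated 5 h at 37 C/5% CO2, then pinned with compounds in DMSO; nonlytic luminescence tracked viability during 40 h treatment.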

[4] = qHTS RealTime-Glo MT Cell Viability Assay in HEK293 cells - 40 hour (AID 1224874); conditions: RealTime-Glo luminescence; max response: active compounds read low; also: nearly all actives have a fitted effect of over 50% in size; also: potency is read from the fitted curve at half-maximal effect
How it was run: (§2)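 Measured as luminescence from the same continuously cultured HEK293 wells at successive time points (0, 8, 16, 24, 32, 40 h) after compound addition. Reagent present from seeding; dosing at 5 h; incubation 37 C.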

[5] = A CellTox Green Cytotoxicity Assay to monitor cytotoxicity in HEK293 cells - 24 hour (AID 1224875); also: nearly all actives have a fitted effect of over 45% in size; also: potency is read from the fitted curve at half-maximal effect
How it was run: as §1

[6] = A CellTox Green Cytotoxicity Assay to monitor cytotoxicity in HepG2 cells - 16 hour (AID 1224876); also: nearly all actives have a fitted effect of over 45% in size; also: potency is read from the fitted curve at half-maximal effect
How it was run: (§3)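 Fluorescent DNA-binding dye, 600 HepG2 cells/well, 5 h preincubation then compound in DMSO; same plates read at 0–40 h, 37 C.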

[7] = qHTS RealTime-Glo MT Cell Viability Assay in HepG2 cells - 32 hour (AID 1224877); also: nearly all actives have a fitted effect of over 55% in size; also: potency is read from the fitted curve at half-maximal effect
How it was run: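 Tox21 10K library screened in qHTS format on HepG2 cells carrying RealTime-Glo reagents. Compounds were added after a 5 h preincubation, and the luminescent signal from continuous culture was measured repeatedly during 40 h treatment.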

[8] = A CellTox Green Cytotoxicity Assay to monitor cytotoxicity in HepG2 cells - 24 hour (AID 1224878); also: nearly all actives have a fitted effect of over 45% in size; also: potency is read from the fitted curve at half-maximal effect
How it was run: as §3

[9] = A CellTox Green Cytotoxicity Assay to monitor cytotoxicity in HepG2 cells - 40 hour (AID 1224879); also: nearly all actives have a fitted effect of over 40% in size; also: potency is read from the fitted curve at half-maximal effect
How it was run: as §3

[10] = qHTS RealTime-Glo MT Cell Viability Assay in HEK293 cells - 0 hour (AID 1224880)
How it was run: as §2

Compound: Nc1ccc2cc(S(=O)(=O)O)cc(O)c2c1N=Nc1ccccc1C(F)(F)F
- Potency [1]: inactive
- Potency [2]: inactive
- Potency [3]: inactive
- max response [4]: 0.853%
- Potency [5]: inactive
- Potency [6]: inactive
- Potency [7]: inactive
- Potency [8]: inactive
- Potency [9]: inactive

Compound: CN(C)CCCOC1(Cc2ccccc2)CCCCCC1
- Potency [1]: inactive
- Potency [2]: inactive
- Potency [3]: inactive
- max response [4]: 0.0267%
- Potency [5]: inactive
- Potency [6]: inactive
- Potency [7]: inactive
- Potency [8]: inactive
- Potency [9]: inactive

Compound: C1CCCC1
- Potency [1]: inactive
- Potency [2]: inactive
- Potency [3]: inactive
- max response [4]: -2.57%
- Potency [5]: inactive
- Potency [6]: inactive
- Potency [7]: inactive
- Potency [8]: inactive
- Potency [9]: inactive

Compound: CNC(=O)c1ccccc1
- Potency [1]: inactive
- Potency [2]: inactive
- Potency [3]: inactive
- max response [4]: -8.54%
- Potency [5]: inactive
- Potency [6]: inactive
- Potency [7]: inactive
- Potency [8]: inactive
- Potency [9]: inactive

Compound: COC(=O)C1=C(C)NC(C)=C(C(=O)OCCc2ccc(N3CCN(C(c4ccccc4)c4ccccc4)CC3)cc2)C1c1cccc([N+](=O)[O-])c1 (configuration not stated)
- Potency [1]: inactive
- Potency [2]: inactive
- Potency [3]: inactive
- max response [4]: 0.767%
- Potency [5]: inactive
- Potency [6]: inactive
- Potency [7]: inactive
- Potency [8]: inactive
- Potency [9]: inactive

Compound: NNc1nc(-c2ccc(N)cc2)cs1
- Potency [1]: inactive
- Potency [2]: inactive
- Potency [3]: inactive
- Potency [4]: 21.9 µM (active)
- Potency [5]: inactive
- Potency [6]: inactive
- Potency [7]: inactive
- Potency [8]: inactive
- Potency [9]: inactive

Compound: NNC(=O)c1cccc(C(=O)NN)c1
- Potency [1]: inactive
- Potency [2]: inactive
- Potency [3]: inactive
- max response [4]: -2.8%
- Potency [5]: inactive
- Potency [6]: inactive
- Potency [7]: inactive
- Potency [8]: inactive
- Potency [9]: inactive

Compound: CCCCCCCCCCCCCCCCCC[N+](C)(C)Cc1ccccc1
- Potency [1]: 19.7 µM (active)
- Potency [2]: 17.5 µM (active)
- Potency [3]: 49.5 µM (active)
- Potency [4]: 1.75 µM (active)
- Potency [5]: 24.8 µM (active)
- Potency [6]: 44.1 µM (active)
- Potency [7]: 35 µM (active)
- Potency [8]: 24.8 µM (active)
- Potency [9]: 19.7 µM (active)

Compound: Cc1cccc(N(C)C(=S)Oc2ccc3c(c2)C2CCC3C2)c1 (configuration not stated)
- Potency [1]: inactive
- Potency [2]: inactive
- Potency [3]: inactive
- max response [4]: -13.2%
- Potency [5]: inactive
- Potency [6]: inactive
- Potency [7]: inactive
- Potency [8]: inactive
- Potency [9]: inactive

Compound: CCc1cc(Cc2cc(CC)c(N)c(CC)c2)cc(CC)c1N
- Potency [1]: inactive
- Potency [2]: 24.5 µM (active)
- Potency [3]: inactive
- Potency [4]: 27.5 µM (active)
- Potency [5]: inactive
- Potency [6]: inactive
- Potency [7]: inactive
- Potency [8]: inactive

Compound: CSc1cnc(C)cn1
- Potency [1]: 89.4 µM (active)
- Potency [2]: inactive
- Potency [3]: inactive
- max response [4]: 7.94%
- Potency [5]: 89.4 µM (active)
- Potency [6]: 89.4 µM (active)
- Potency [7]: inactive
- Potency [8]: 63.3 µM (active)
- Potency [9]: 63.3 µM (active)
- Potency [10]: inactive

Compound: CCCCC(CC)CN=C(N)NC(N)=NCCCCCCN=C(N)NC(N)=NCC(CC)CCCC (configuration not stated)
- Potency [1]: 8.49 µM (active)
- Potency [2]: 6.74 µM (active)
- Potency [3]: 19 µM (active)
- Potency [4]: 4.25 µM (active)
- Potency [5]: 7.56 µM (active)
- Potency [6]: 8.49 µM (active)
- Potency [7]: 8.49 µM (active)
- Potency [8]: 9.52 µM (active)
- Potency [9]: 8.49 µM (active)

Compound: O=[N+]([O-])c1ccccc1Nc1ccccc1
- Potency [1]: inactive
- Potency [2]: inactive
- Potency [3]: inactive
- max response [4]: 0.685%
- Potency [5]: inactive
- Potency [6]: inactive
- Potency [7]: inactive
- Potency [8]: inactive
- Potency [9]: inactive

Compound: Cc1cc(O)c2ccccc2c1O
- Potency [1]: 9.52 µM (active)
- Potency [2]: 7.56 µM (active)
- Potency [3]: 10.7 µM (active)
- Potency [4]: 8.49 µM (active)
- Potency [5]: 9.52 µM (active)
- Potency [6]: 13.4 µM (active)
- Potency [7]: 13.4 µM (active)
- Potency [8]: 13.4 µM (active)
- Potency [9]: 13.4 µM (active)

Compound: Cc1onc(-c2ccccc2Cl)c1C(=O)N[C@@H]1C(=O)N2[C@@H]1SC(C)(C)[C@@H]2C(=O)O
- Potency [1]: inactive
- Potency [2]: inactive
- Potency [3]: inactive
- max response [4]: -0.669%
- Potency [5]: inactive
- Potency [6]: inactive
- Potency [7]: inactive
- Potency [8]: inactive
- Potency [9]: inactive
- Potency [10]: inactive

Compound: c1ccc(CSCc2ccccc2)cc1
- Potency [1]: inactive
- Potency [2]: inactive
- Potency [3]: inactive
- max response [4]: -5.29%
- Potency [5]: inactive
- Potency [6]: inactive
- Potency [7]: inactive
- Potency [8]: inactive
- Potency [9]: inactive

Compound: [Cl][Bi]([Cl])([c]1ccccc1)([c]1ccccc1)[c]1ccccc1
- Potency [1]: 24.4 µM (active)
- Potency [2]: 4.87 µM (active)
- Potency [3]: 10.9 µM (active)
- Potency [4]: 1.94 µM (active)
- Potency [5]: 27.4 µM (active)
- Potency [6]: 10.9 µM (active)
- Potency [7]: 6.88 µM (active)
- Potency [8]: 7.71 µM (active)
- Potency [9]: 4.87 µM (active)

Compound: CCCCCCCC[N+](CCCCCCCC)(CCCCCCCC)CCCCCCCC
- Potency [1]: 19.5 µM (active)
- Potency [2]: 7.75 µM (active)
- Potency [3]: 24.5 µM (active)
- Potency [4]: 2.18 µM (active)
- Potency [5]: 15.5 µM (active)
- Potency [6]: 24.5 µM (active)
- Potency [7]: 24.5 µM (active)
- Potency [8]: 19.5 µM (active)
- Potency [9]: 24.5 µM (active)

Compound: C[C@@H](NCCCc1cccc(C(F)(F)F)c1)c1cccc2ccccc12
- Potency [1]: 23.9 µM (active)
- Potency [2]: 23.9 µM (active)
- Potency [3]: 23.9 µM (active)
- Potency [4]: 23.9 µM (active)
- Potency [5]: 23.9 µM (active)
- Potency [6]: 19 µM (active)
- Potency [7]: 16.9 µM (active)
- Potency [8]: 16.9 µM (active)
- Potency [9]: 15.1 µM (active)
